Laboratory results as given in PMC5540273 (PLoS ONE, 2017).

How the values were obtained:
Conditions in all cases: concentration: 1 μM, replicates: in singlicate; n = 1
[1] = system: T1, MLK1
T1 construct: gene MAP3K9

[2] = system: MLK2
[3] = system: MLK3
[4] = system: MRCKA
[5] = system: T2, MRCKB
T2 construct: gene CDC42BPB

[6] = system: MST1R
[7] = system: T3, MST1
T3 construct: gene STK4

[8] = system: T4, MST2
T4 construct: gene STK3

[9] = system: T5, MST3
T5 construct: gene STK24

[10] = system: MST4
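Further: KINOMEscan kinase panel screen.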

SMILES | %Inh [1] [%] | %Inh [2] [%] | %Inh [3] [%] | %Inh [4] [%] | %Inh [5] [%] | %Inh [6] [%] | %Inh [7] [%] | %Inh [8] [%] | %Inh [9] [%] | %Inh [10] [%]
Cl.Cl.NCC(C(=O)Nc1cc(Br)c(-c2ccnc3[nH]ccc23)s1)c1ccccc1 (centres unmarked) [GSK1269851] | 0 | 18 | 11 | 0 | 25 | 47 | 0 | 7 | 0 | 11
CC(C)(C)c1ccc2nccc(Nc3cccc(O)c3)c2c1 [GW856795] | 0 | 3 | 0 | 0 | 0 | 32 | 0 | 18 | 0 | 0
Cl.c1ccc(-c2ccc3c(Nc4ccc5[nH]ncc5c4)ccnc3c2)nc1 [GW440137] | 0 | 27 | 11 | 9 | 0 | 43 | 0 | 28 | 0 | 3
COc1ccc(-c2coc3ccc(-c4nnc(SCc5ccc(OC)c(C(F)(F)F)c5)o4)cc23)cc1 | 14 | 0 | 0 | 0 | 0 | 0 | 32 | 11 | 17 | 0
c1ccc(-c2n[nH]cc2Nc2ccnc3ccccc23)nc1 [GW694077] | 11 | 0 | 0 | 18 | 0 | 12 | 0 | 0 | 0 | 0
NCCCC(NC(=O)c1cc(Br)c(-c2ccnc3[nH]ccc23)s1)c1ccccc1.O=C(O)C(F)(F)F.O=C(O)C(F)(F)F (centres unmarked) [GSK1287544] | 0 | 15 | 0 | 63 | 98.8 | 17 | 0 | 0 | 0 | 11
COc1ccc(Nc2nccc(NCCNC(=O)c3cc4ccccc4s3)n2)cc1 [GSK1379896] | 0 | 0 | 14 | 21 | 6 | 40 | 0 | 24 | 0 | 0
CCS(=O)(=O)c1ccc(OC)c(Nc2nccc(-c3c(-c4cccc(NC(=O)c5c(F)cccc5F)c4)nn4ncccc34)n2)c1 [GSK326180] | 0 | 0 | 0 | 24 | 11 | 0 | 21 | 28 | 0 | 0
CCc1ccc(-c2ccc3c(c2)-c2c(cnn2C)S(=O)(=O)N3C)cc1 | 7 | 0 | 0 | 0 | 0 | 31 | 0 | 0 | 0 | 0
Cc1occc1-c1ncc(OC[C@@H](N)Cc2c[nH]c3ccccc23)cc1-c1ccc2[nH]nc(C)c2c1.O=C(O)C(F)(F)F [GSK682037] | 12 | 0 | 28 | 38 | 72 | 41 | 71 | 90 | 55 | 85
O=C(Nc1cccc(-c2nn3ccccc3c2-c2ccnc(Nc3cccc(C(F)(F)F)c3)n2)c1)c1c(F)cccc1F [GSK292658] | 0 | 0 | 0 | 4 | 4 | 0 | 11 | 0 | 0 | 3
COc1cc(Nc2nccc(-c3c(-c4cccc(NC(=O)c5c(F)cccc5F)c4)nn4ncccc34)n2)cc(OC)c1OC [GSK327238] | 9 | 39 | 50 | 100 | 98.9 | 79 | 96.6 | 92.1 | 64 | 42
O=c1[nH]cc(-c2ccc(N3CCOCC3)cc2)c2sc(-c3cn[nH]c3)cc12 [GSK2276055] | 0 | 0 | 0 | 0 | 0 | 31 | 0 | 32 | 29 | 0
COc1cccc(NC(=O)NC2CCN(c3ccnc(Nc4cc(OC)c(OC)c(OC)c4)n3)C2)c1 (centres unmarked) [GSK1379763] | 48 | 0 | 38 | 11 | 60 | 31 | 0 | 3 | 0 | 0
CN1CCN(CCCNc2nccc(-c3c(-c4ccc(F)cc4)nn4cc(C(F)(F)F)ccc34)n2)CC1 [GW621581] | 0 | 22 | 0 | 0 | 0 | 8 | 11 | 0 | 19 | 0
Cl.c1ccc(-c2ccc3c(Nc4ccc5[nH]ccc5c4)ccnc3c2)nc1 [GW440138] | 0 | 0 | 0 | 6 | 0 | 35 | 0 | 0 | 9 | 0

SMILES | %Inh [1] [%] | %Inh [2] [%] | %Inh [3] [%] | %Inh [4] [%] | %Inh [5] [%] | %Inh [6] [%] | %Inh [7] [%] | %Inh [8] [%] | %Inh [9] [%] | %Inh [10] [%]
CN(c1ccc(NC(=O)Nc2cc(C(F)(F)F)ccc2F)cc1)c1ccnc(Nc2ccc(S(N)(=O)=O)cc2)n1 [GW809893] | 75 | 34 | 66 | 0 | 0 | 99.7 | 80 | 2 | 29 | 28
CCCCc1nn2ncccc2c1-c1ccnc(Nc2ccc(N3CCN(C)CC3)cc2)n1 [GW684941] | 0 | 5 | 0 | 19 | 17 | 45 | 0 | 0 | 1 | 0
CN(C)S(=O)(=O)c1cc(-c2ccc3nccc(-c4cccc(S(N)(=O)=O)c4)c3c2)cnc1N [GSK1669921] | 0 | 22 | 0 | 0 | 0 | 32 | 20 | 2 | 5 | 6
C[C@@H]1CC[C@@H](C(=O)Nc2ccccc2)CN1c1cc(-c2ccc3c(N)n[nH]c3c2)nc(N)n1 [GSK2286062] | 7 | 0 | 13 | 0 | 0 | 26 | 0 | 0 | 11 | 0
CSc1cccc2c(-c3ccncn3)c(-c3ccc(F)cc3)nn12 [GW514786] | 14 | 19 | 12 | 25 | 14 | 18 | 5 | 14 | 5 | 6
Cn1cc(-c2ccc3c(c2)CCN3C(=O)Cc2cccc(Cl)c2)c2c(N)ncnc21 [GSK2606590] | 70 | 77 | 73 | 0 | 0 | 38 | 97.2 | 0 | 17 | 19
Cn1cc(-c2[nH]c3cc(NC(=O)[C@H](N)C4CCCCC4)cc4c3c2C=NNC4=O)cn1 | 88 | 69 | 83 | 0 | 0 | 15 | 27 | 99.1 | 55 | 97.5
O=C(Nc1n[nH]c2cc(-c3ccoc3)ccc12)C1CC1 [SB-738481] | 0 | 0 | 6 | 1 | 0 | 0 | 0 | 25 | 0 | 0
COc1cccc(C(=O)Nc2cccc(Oc3ccc4nc(NC(=O)C5CC5)cn4n3)c2)c1 | 8 | 0 | 2 | 21 | 0 | 17 | 9 | 0 | 15 | 0
COc1cc(Nc2nccc(-c3c(-c4cccc(NC(=O)c5c(F)cccc5F)c4)nn4ccccc34)n2)cc(OC)c1OC [GSK323521] | 28 | 56 | 17 | 0 | 0 | 6 | 92.1 | 39 | 33 | 33
Cc1cccc(NC(=O)Nc2ccc(Oc3ncnc4ccn(C)c34)cc2)c1 | 2 | 0 | 0 | 0 | 0 | 7 | 14 | 0 | 0 | 0
Nc1ncc(-c2ccc3nccc(-c4ccncc4)c3c2)cc1S(=O)(=O)N1CCOCC1 [GSK1627798] | 6 | 0 | 0 | 0 | 0 | 11 | 7 | 0 | 4 | 0
O=C(Nc1ccccc1F)NC1CCN(c2ccnc(Nc3ccc(F)cc3)n2)CC1 [GSK1379800] | 0 | 0 | 0 | 35 | 0 | 33 | 1 | 2 | 0 | 5
COc1ccc(CNC(=O)NC2CCN(c3ccnc(Nc4ccc(F)cc4)n3)CC2)cc1 [GSK1379788] | 0 | 0 | 0 | 19 | 0 | 35 | 3 | 0 | 0 | 0
O=C(Nc1cccc(Oc2ccc3nc(NC(=O)C4CC4)cn3n2)c1)c1ccccc1C(F)(F)F | 6 | 4 | 0 | 24 | 0 | 23 | 10 | 18 | 0 | 0
Fc1ccc(-c2ncn(C3CCNCC3)c2-c2ccnc(Oc3ccc(-c4ccccc4)cc3)n2)cc1 [SB-245391] | 52 | 46 | 0 | 26 | 59 | 0 | 27 | 30 | 14 | 31
